Experimental data taken from PubChem BioAssay AID1159580 (chemical genetic matrix, 2015).
Several values for one entry are separate records, joined by “and”; a condition that tells them apart may be missing. Identical values can stand only once. In all, about 5,500 compounds went through this assay and about 2,000 (36%) were called active. Another 18% or so got no clear call; they are omitted. No stated cut-off is given here; in the data, active means normalized growth mostly below about 0.91 (no sharp cut-off); inconclusive means no clear call, values can overlap the other calls; inactive means mostly above about 0.92. This is one part of the list.

Test: chemical genetic growth profiling, strain panel (AID 1159580);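 further: tested at 20 µM; growth read once vehicle control cultures reached saturation at 30 °C; 1 = growth at the plate median or of vehicle wells; lower values mean less growth of the strain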
Conditions: S. cerevisiae deletion strains, growth OD

Measured: normalized growth

COc1ccc(CCC(=O)c2c(O)cc(O[C@@H]3O[C@H](CO)C(O)[C@H](O)C3O[C@@H]3O[C@@H](C)[C@H](O)[C@@H](O)[C@H]3O)cc2O)cc1O (some centres not stated)
inactive: locus YAL013W, strain DEP1, active compounds read low 1 | locus YAL021C, strain ccr4, active compounds read low 0.994 | locus YAL026C, strain drs2, active compounds read low 1.04 | locus YAL030W, strain snc1, active compounds read low 1.01 | locus YBL061C, strain skt5, active compounds read low 1.02 | locus YBR009C, strain hhf1, active compounds read low 1.02 | locus YBR021W, strain FUR4, active compounds read low 0.997 | locus YBR023C, strain chs3, active compounds read low 1.02 | locus YBR171W, strain sec66, active compounds read low 1.04 | locus YBR229C, strain ROT2, active compounds read low 0.998 | locus YBR231C, strain swc5, active compounds read low 1.03 | locus YBR279W, strain paf1, active compounds read low 1.02 | locus YCL011C, strain gbp2, active compounds read low 1.02 | locus YCL016C, strain dcc1, active compounds read low 1.01 | locus YCL029C, strain bik1, active compounds read low 0.972 | locus YCL061C, strain MRC1, active compounds read low 1.02 | locus YCL069W, strain vba3, active compounds read low 1.02 | locus YCR088W, strain abp1, active compounds read low 1.02 | locus YDL005C, strain med2, active compounds read low 1.03 | locus YDL035C, strain GPR1, active compounds read low 0.999 | locus YDL040C, strain nat1, active compounds read low 0.998 | locus YDL074C, strain BRE1, active compounds read low 0.966 | locus YDL101C, strain DUN1, active compounds read low 0.995 | locus YDL134C, strain PPH21, active compounds read low 0.997 | locus YDL185W, strain tfp1, active compounds read low 0.955 | locus YDL192W, strain arf1, active compounds read low 0.976 | locus YDR001C, strain nth1, active compounds read low 1.01 | locus YDR069C, strain doa4, active compounds read low 1.04 | locus YDR101C, strain arx1, active compounds read low 0.987 | locus YDR137W, strain rgp1, active compounds read low 1.04 | locus YDR150W, strain NUM1, active compounds read low 1.01 | locus YDR159W, strain sac3, active compounds read low 1.1 | locus YDR162C, strain NBP2, active compounds read low 0.99 | locus YDR195W, strain ref2 0.986 | locus YDR297W, strain sur2, active compounds read low 1.02 | locus YDR318W, strain mcm21, active compounds read low 0.978 | locus YDR334W, strain swr1, active compounds read low 1.03 | locus YDR335W, strain msn5, active compounds read low 1.01 | locus YDR388W, active compounds read low 0.995 | locus YDR392W, strain spt3, active compounds read low 1.02 | locus YDR502C, strain sam2, active compounds read low 1 | locus YEL003W, strain gim4, active compounds read low 1.02 | locus YEL037C, strain rad23, active compounds read low 1.01 | locus YEL061C, strain CIN8 (second series), active compounds read low 1.01 | locus YEL061C, strain CIN8, active compounds read low 0.999 | locus YER015W, strain faa2, active compounds read low 1.01 | locus YER016W, strain bim1, active compounds read low 1.03 | locus YER110C, active compounds read low 0.983 | locus YER111C, strain swi4, active compounds read low 1.01 | locus YER155C, strain BEM2 (second series), active compounds read low 1.03 | locus YER155C, strain BEM2, active compounds read low 0.992 | locus YER167W, strain BCK2, active compounds read low 0.994 | locus YFR010W, strain ubp6, active compounds read low 1.02 | locus YGL078C, strain dbp3, active compounds read low 0.994 | locus YGL086W, strain mad1, active compounds read low 0.999 | locus YGL167C, strain pmr1, active compounds read low 1.03 | locus YGL173C, strain kem1, active compounds read low 1.03 | locus YGL227W, strain vid30, active compounds read low 1.02 | locus YGL240W, strain doc1, active compounds read low 1.05 | locus YGL248W, strain PDE1, active compounds read low 1 | locus YGL253W, strain hxk2, active compounds read low 1.02 | locus YGR078C, strain PAC10, active compounds read low 1.01 | locus YGR135W, strain pre9, active compounds read low 1 | locus YGR229C, strain SMI1, active compounds read low 1.01 | locus YGR252W, strain gcn5, active compounds read low 1.07 | locus YHR013C, strain ard1, active compounds read low 1 | locus YHR027C, strain rpn1, active compounds read low 1.02 | locus YHR030C, strain SLT2, active compounds read low 1 and 0.973 | locus YHR079C, strain IRE1 (second series), active compounds read low 0.98 | locus YHR079C, strain IRE1, active compounds read low 0.961 | locus YHR094C, strain hxt1, active compounds read low 0.966 | locus YHR129C, strain ARP1, active compounds read low 0.998 | locus YHR142W, strain chs7, active compounds read low 1.01 | locus YHR200W, strain rpn10, active compounds read low 0.975 | locus YIL066C, strain RNR3, active compounds read low 0.994 | locus YIL073C, strain SPO22, active compounds read low 0.941 | locus YIL125W, strain kgd1, active compounds read low 0.981 | locus YIR030C, strain dcg1, active compounds read low 0.988 | locus YJL092W, strain hpr5, active compounds read low 1.01 | locus YJL095W, strain BCK1 (second series), active compounds read low 1.01 | locus YJL095W, strain BCK1, active compounds read low 0.969 and 0.981 | locus YJL115W, strain asf1, active compounds read low 1.02 | locus YJL129C, strain trk1, active compounds read low 1.03 | locus YJL134W, strain LCB3, active compounds read low 0.999 | locus YJL154C, strain vps35, active compounds read low 1.01 | locus YJL164C, strain tpk1, active compounds read low 0.995 | locus YJL166W, strain qcr8, active compounds read low 1.02 | locus YJL168C, strain set2, active compounds read low 0.978 | locus YJL187C, strain SWE1 (second series), active compounds read low 0.984 | locus YJL187C, strain SWE1, active compounds read low 1.04 | locus YJR043C, strain POL32, active compounds read low 0.963 | locus YJR066W, strain TOR1, active compounds read low 0.896
